Records with an inconclusive call do not appear. Active and inactive are the calls of the source. The call rests on the fitted dose curve; in most records, active means well fitted curve in the direction sought with a large enough effect; inconclusive means small, poorly fitted or top-dose-only effect, or another doubt; inactive means no such curve, though single readings can be large; an effect the other way counts as inactive or inconclusive.
Key:
[1] = qHTS of pediatric cancer cell lines to identify multiple opportunities for drug repurposing: Primary screen for BT-12 cells (AID 1347101);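 further: plate controls were DMSO for no effect and bortezomib positive control for full effect; nearly all actives have a fitted effect of over 25% in size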
Method in brief: (§1)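 Cells (500-1,000/well) rested 5 h, then received compounds for 48 h; metabolically active cells were measured by CellTiter-Glo luminescence. Final concentrations spanned up to 46 µM (MIPE, 11-point) or 0.59 nM-46 µM (NPC, 8-point) in primary screens, 11-point in follow-ups.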

[2] = qHTS of pediatric cancer cell lines to identify multiple opportunities for drug repurposing: Primary screen for Rh18 cells (AID 1347102); further: on the % scale 0 is the no-effect control and ±100 the full control effect; nearly all actives have a fitted effect of over 65% in size
Method in brief: as §1

[3] = qHTS of pediatric cancer cell lines to identify multiple opportunities for drug repurposing: Primary screen for OHS-50 cells (AID 1347103);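 further: plate controls were DMSO neutral control for no effect and bortezomib positive control for full effect; nearly all actives have a fitted effect of over 40% in size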
Method in brief: as §1

[4] = qHTS of pediatric cancer cell lines to identify multiple opportunities for drug repurposing: Primary screen for RD cells (AID 1347104);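 further: plate controls were DMSO for no effect and bortezomib for full effect; nearly all actives have a fitted effect of over 55% in size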
Method in brief: (§2)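 Quantitative HTS format: each compound titrated (MIPE 11 points from 0.78 nM, NPC 8 points from 0.59 nM) onto cells plated 5 hours earlier. After 48 h at 37 degrees C, CellTiter-Glo luminescence was recorded.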

[5] = qHTS of pediatric cancer cell lines to identify multiple opportunities for drug repurposing: Primary screen for MG 63 (6-TG R) cells (AID 1347105); further: on the % scale 0 is the no-effect control and ±100 the full control effect; nearly all actives have a fitted effect of over 50% in size
Method in brief: as §2

[6] = qHTS of pediatric cancer cell lines to identify multiple opportunities for drug repurposing: Primary screen for control Hh wild type fibroblast cells (AID 1347106);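 further: series mostly up to about 46 µM; on the % scale 0 is the no-effect control and ±100 the full control effect; a drop in luminescence marks cytotoxicity and a rise apparent proliferation; nearly all actives have a fitted effect of over 55% in size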
Method in brief: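 Viability after 48 h compound treatment at 37C, 500-1,000 cells/well, read as ATP luminescence with CellTiter-Glo. Primary screens used 11-point (MIPE, 0.78 nM-46 µM) or 8-point (NPC, 0.59 nM-46 µM) final concentrations; follow-up screens used 11-point dilutions.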

[7] = qHTS of pediatric cancer cell lines to identify multiple opportunities for drug repurposing: Primary screen for Rh30 cells (AID 1347107); further: series mostly up to about 46 µM; on the % scale 0 is the no-effect control and ±100 the full control effect; nearly all actives have a fitted effect of over 75% in size
Method in brief: as §1

[8] = qHTS of pediatric cancer cell lines to identify multiple opportunities for drug repurposing: Primary screen for Rh41 cells (AID 1347108);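 further: series mostly up to about 46 µM; luminescence drop marks cytotoxic hits; nearly all actives have a fitted effect of over 70% in size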
Method in brief: as §2

Measured: activity change, negative = cytotoxic

CC(=O)Nc1cccc(O)c1
inactive: all assays above

NS(=O)(=O)c1cc(-c2nn[nH]n2)c(NCc2cccs2)cc1Cl
inactive: all assays above

CC(C)NC[C@@H](O)COc1ccc(CC(N)=O)cc1
inactive: all assays above

CCOc1cc(NC(C)=O)ccc1C(=O)OC
inactive: all assays above

CC(C)C[C@@H](N)C(=O)O
inactive: all assays above

CC1CCN(CCCC(=O)c2ccc(F)cc2)CC1
inactive: all assays above

Cn1c(=O)c2c(ncn2CCO)n(C)c1=O
inactive: all assays above

CC(N)CCCC(C)(C)O (centres undefined)
inactive: all assays above

COc1ccc(C(=O)N2CCN(CC(=O)N3CCOCC3)CC2)cc1
inactive: all assays above

CC(C)CCCC(C)CCCC(C)CCCCC(C)CCCC(C)CCCC(C)C (centres undefined)
inactive: all assays above

CC(=O)N(CC(O)CN(C(C)=O)c1c(I)c(C(=O)NCC(O)CO)c(I)c(C(=O)NCC(O)CO)c1I)c1c(I)c(C(=O)NCC(O)CO)c(I)c(C(=O)NCC(O)CO)c1I (centres undefined)
inactive: all assays above

CCOc1ccc(C(=O)OCCN(CC)CC)cc1
inactive: all assays above

Nc1ncnc(Nc2ccccc2)n1
inactive: all assays above

CCOC(=O)OC(C)OC(=O)[C@@H]1N2C(=O)[C@@H](NC(=O)[C@H](N)c3ccccc3)[C@H]2SC1(C)C (some centres undefined)
inactive: all assays above

O=C1c2cccc(O)c2C(=O)c2c(O)cccc21
inactive: all assays above

O=C(O)CCCc1ccccc1
inactive: all assays above

O=c1[nH]c(=O)c2ccccc2o1
inactive: all assays above

CC(=O)NCc1c(I)c(NC(C)=O)c(I)c(C(=O)O)c1I
inactive: all assays above

O=c1[nH]cnc2nc[nH]c12
inactive: all assays above

NS(=O)(=O)c1cc2c(cc1C(F)(F)F)NCNS2(=O)=O
inactive: all assays above

CC(=O)N[C@H]1[C@H]([C@H](O)[C@H](O)CO)OC(C(=O)O)=C[C@@H]1N=C(N)N
inactive: all assays above

C1CCN2C[C@@H]3C[C@@H](CN4CCCC[C@@H]34)[C@H]2C1
inactive: all assays above

O=C(CN1CCNCC1)NC1CCCCC1
inactive: all assays above

CCCCCC(C)N (centres undefined)
inactive: all assays above

O=C(O)CCCCC1CCSS1 (centres undefined)
inactive: all assays above

Nc1ncnc2c1ncn2[C@@H]1O[C@H](COP(=O)(O)O)[C@@H](O)[C@H]1O
inactive: all assays above

CCCCCCCCCCOc1cc2c(=O)c(C(=O)OCC)c[nH]c2cc1OCC
inactive: [1] 6.24% [at 6.03 µM] | [2] 5.32% [at 4.84 µM] | [3] -4.02% [at 6.18 µM] | [4] 5.98% [at 4.84 µM] | [5] -13.3% [at 4.84 µM] | [6] 1.24% [at 4.84 µM] | [7] 19.2% [at 4.84 µM] | [8] 18.9% [at 4.84 µM]

COc1ccc(NS(=O)(=O)c2ccc(N)cc2)nn1
inactive: all assays above

Cc1cc(NC(=O)C2=C(O)c3ccccc3S(=O)(=O)N2C)no1
inactive: all assays above

NC(=O)N[C@@H](CCC(=O)O)C(=O)O
inactive: all assays above

CNc1c2c(nn1C)CCCC2
inactive: all assays above

Nc1ccc(S(=O)(=O)c2ccc(N)cc2)cc1
inactive: all assays above

CCCCC1(COC(=O)CCC(=O)O)C(=O)N(c2ccccc2)N(c2ccccc2)C1=O
inactive: all assays above

Cc1ccsc1C(=CCCN1CCC[C@@H](C(=O)O)C1)c1sccc1C
inactive: all assays above

CC(=O)OCC(COC(C)=O)OC(C)=O
inactive: all assays above

C[C@@H]1O[C@@H](OC[C@H]2O[C@@H](Oc3c(-c4ccc(O)c(O)c4)oc4cc(O)cc(O)c4c3=O)[C@H](O)[C@@H](O)[C@@H]2O)[C@H](O)[C@H](O)[C@H]1O
inactive: all assays above

NC(N)=NS(=O)(=O)c1ccc(N)cc1
inactive: all assays above

O=C1C(c2[nH]c3ccccc3c2O)=Nc2ccccc21
inactive: all assays above

O=C(O)c1ccc(OCCCOc2ccc(C(=O)O)cc2)cc1
inactive: all assays above

O=C(/C=C/c1ccccc1)OCc1ccccc1
inactive: all assays above

Cc1c(C(=O)NCCO)[n+](=O)c2ccccc2n1[O-]
inactive: all assays above

COCC(=O)Nc1c(I)c(C(=O)NCC(O)CO)c(I)c(C(=O)N(C)CC(O)CO)c1I (centres undefined)
inactive: all assays above

COC(=O)c1cccnc1
inactive: all assays above

C=CCN1C[C@H](C(=O)N(CCCN(C)C)C(=O)NCC)C[C@@H]2c3cccc4[nH]cc(c34)C[C@H]21
inactive: all assays above

Cc1ccccc1N=Nc1ccc(N=Nc2c(O)ccc3ccccc23)c(C)c1
inactive: all assays above

Cc1ccc(C(C)C)c(O)c1
inactive: all assays above

C=CCOc1ccccc1OCC(O)CNC(C)C (centres undefined)
inactive: all assays above

OCCN1C[C@H](O)[C@@H](O)[C@H](O)[C@H]1CO
inactive: all assays above

NC(=O)c1ccc([N+](=O)[O-])cc1Cl
inactive: all assays above

CCCCCCCCCCC(CO)CCCCCCCC (centres undefined)
inactive: all assays above

CCOC(=O)c1cccnc1
inactive: all assays above

O=C(O)/C=C/c1ccc(Cn2ccnc2)cc1
inactive: all assays above

C/C(=C(\CCO)SS/C(CCO)=C(\C)N(C=O)Cc1cnc(C)nc1N)N(C=O)Cc1cnc(C)nc1N
inactive: all assays above

— PubChem BioAssay (NCATS)
